Values joined by “and” are separate entries in the source; they are usually repeats but may differ in a detail not shown here. Equal entries are not always repeated. Hit rate of the full screen: of about 5,500 compounds, about 2,000 (36%) were called active. Not shown: some 18% with an inconclusive outcome. No stated cut-off is given here; in the data, active means normalized growth mostly below about 0.91 (no sharp cut-off); inconclusive means no clear call, values can overlap the other calls; inactive means mostly above about 0.92. Some of the results follow.
Experiment: chemical genetic growth profiling, strain panel (AID 1159580);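 further: tested at 20 µM; growth read once vehicle control cultures reached saturation at 30 °C; 1 = growth at the plate median or of vehicle wells; lower values mean less growth of the strain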
Conditions: S. cerevisiae deletion strains, growth OD

Measured: normalized growth

CCCC(C)(COC(N)=O)COC(=O)NC(C)C (stereo unspecified)
inactive: locus YAL021C, strain ccr4, hits give low values 1 | locus YAL026C, strain drs2, hits give low values 0.99 | locus YAL030W, strain snc1, hits give low values 0.98 | locus YAL040C, strain CLN3, hits give low values 0.989 | locus YBL061C, strain skt5, hits give low values 1 | locus YBR009C, strain hhf1, hits give low values 0.983 | locus YBR021W, strain FUR4, hits give low values 0.991 | locus YBR023C, strain chs3, hits give low values 1.01 | locus YBR171W, strain sec66, hits give low values 1 | locus YBR229C, strain ROT2, hits give low values 0.954 | locus YBR231C, strain swc5, hits give low values 1.01 | locus YBR279W, strain paf1, hits give low values 1 | locus YCL011C, strain gbp2, hits give low values 0.996 | locus YCL016C, strain dcc1, hits give low values 0.985 | locus YCL029C, strain bik1, hits give low values 0.977 | locus YCL061C, strain MRC1, hits give low values 1 | locus YCL069W, strain vba3, hits give low values 0.992 | locus YCR088W, strain abp1, hits give low values 0.998 | locus YDL005C, strain med2, hits give low values 1 | locus YDL035C, strain GPR1, hits give low values 0.951 | locus YDL040C, strain nat1, hits give low values 1 | locus YDL074C, strain BRE1, hits give low values 0.974 | locus YDL101C, strain DUN1, hits give low values 0.982 | locus YDL134C, strain PPH21, hits give low values 0.965 | locus YDL185W, strain tfp1, hits give low values 0.945 | locus YDL192W, strain arf1, hits give low values 0.965 | locus YDR001C, strain nth1, hits give low values 0.974 | locus YDR069C, strain doa4, hits give low values 1.01 | locus YDR101C, strain arx1, hits give low values 0.983 | locus YDR137W, strain rgp1, hits give low values 0.966 | locus YDR150W, strain NUM1, hits give low values 0.983 | locus YDR159W, strain sac3, hits give low values 0.986 | locus YDR162C, strain NBP2, hits give low values 0.94 | locus YDR195W, strain ref2 1 | locus YDR297W, strain sur2, hits give low values 0.991 | locus YDR318W, strain mcm21, hits give low values 0.979 | locus YDR334W, strain swr1, hits give low values 0.979 | locus YDR335W, strain msn5, hits give low values 0.989 | locus YDR363W, strain ESC2, hits give low values 0.976 | locus YDR388W, hits give low values 0.979 | locus YDR392W, strain spt3, hits give low values 0.952 | locus YDR502C, strain sam2, hits give low values 0.984 | locus YEL003W, strain gim4, hits give low values 0.986 | locus YEL037C, strain rad23, hits give low values 0.993 | locus YEL061C, strain CIN8 (second series), hits give low values 0.975 | locus YEL061C, strain CIN8, hits give low values 0.982 | locus YER002W, strain NOP16, hits give low values 0.995 | locus YER015W, strain faa2, hits give low values 1.01 | locus YER016W, strain bim1, hits give low values 0.986 | locus YER110C, hits give low values 0.964 | locus YER111C, strain swi4, hits give low values 0.973 | locus YER155C, strain BEM2 (second series), hits give low values 1.04 | locus YER155C, strain BEM2, hits give low values 0.99 | locus YER167W, strain BCK2, hits give low values 0.989 | locus YFR010W, strain ubp6, hits give low values 0.985 | locus YGL078C, strain dbp3, hits give low values 0.981 | locus YGL086W, strain mad1, hits give low values 0.98 | locus YGL167C, strain pmr1, hits give low values 0.991 | locus YGL173C, strain kem1, hits give low values 0.993 | locus YGL227W, strain vid30, hits give low values 0.987 | locus YGL240W, strain doc1, hits give low values 1.02 | locus YGL248W, strain PDE1, hits give low values 0.991 | locus YGL253W, strain hxk2, hits give low values 0.978 | locus YGR078C, strain PAC10, hits give low values 0.988 | locus YGR135W, strain pre9, hits give low values 1 | locus YGR229C, strain SMI1, hits give low values 0.971 | locus YGR252W, strain gcn5, hits give low values 0.989 | locus YHR013C, strain ard1, hits give low values 0.967 | locus YHR027C, strain rpn1, hits give low values 1.01 | locus YHR030C, strain SLT2, hits give low values 0.992 and 0.979 | locus YHR079C, strain IRE1 (second series), hits give low values 0.989 | locus YHR079C, strain IRE1, hits give low values 0.974 | locus YHR094C, strain hxt1, hits give low values 0.969 | locus YHR129C, strain ARP1, hits give low values 0.988 | locus YHR142W, strain chs7, hits give low values 0.982 | locus YHR200W, strain rpn10, hits give low values 0.967 | locus YIL066C, strain RNR3, hits give low values 0.975 | locus YIL073C, strain SPO22, hits give low values 0.981 | locus YIL125W, strain kgd1, hits give low values 0.969 | locus YIR030C, strain dcg1, hits give low values 0.978 | locus YJL092W, strain hpr5, hits give low values 0.988 | locus YJL095W, strain BCK1 (second series), hits give low values 0.998 | locus YJL095W, strain BCK1, hits give low values 1.02 and 0.977 | locus YJL115W, strain asf1, hits give low values 0.962 | locus YJL129C, strain trk1, hits give low values 0.983 | locus YJL134W, strain LCB3, hits give low values 0.976 | locus YJL154C, strain vps35, hits give low values 0.992 | locus YJL164C, strain tpk1, hits give low values 0.966 | locus YJL166W, strain qcr8, hits give low values 1.01 | locus YJL168C, strain set2, hits give low values 0.981 | locus YJL187C, strain SWE1 (second series), hits give low values 0.987 | locus YJR043C, strain POL32, hits give low values 0.965 | locus YJR066W, strain TOR1, hits give low values 0.965 | locus YJR075W, strain HOC1, hits give low values 0.997 | locus YKL009W, strain mrt4, hits give low values 1.03 | locus YKL068W, hits give low values 0.971 | locus YKL085W, strain MDH1 (second series), hits give low values 0.982 | locus YKL085W, strain MDH1, hits give low values 0.982 | locus YKL160W, strain elf1, hits give low values 1 | locus YKR001C, strain vps1, hits give low values 0.97 | locus YKR026C, strain gcn3, hits give low values 0.989 | locus YKR091W, strain srl3, hits give low values 0.97 | locus YLL001W, strain dnm1, hits give low values 1.02 | locus YLL026W, hits give low values 1 | locus YLL041C, strain sdh2, hits give low values 1.01 | locus YLR027C, strain aat2, hits give low values 0.993 | locus YLR039C, strain RIC1, hits give low values 0.974 | locus YLR058C, strain SHM2, hits give low values 0.978 | locus YLR102C, strain apc9, hits give low values 0.982 | locus YLR113W, strain HOG1, hits give low values 0.978 | locus YLR221C, strain rsa3, hits give low values 1.01 | locus YLR258W, strain gsy2, hits give low values 0.986 | locus YLR262C, strain YPT6 (second series), hits give low values 0.991 | locus YLR262C, strain YPT6, hits give low values 0.911 | locus YLR268W, strain sec22, hits give low values 0.969 | locus YLR320W, strain mms22, hits give low values 0.985 | locus YLR330W, strain CHS5, hits give low values 0.985 | locus YLR342W, strain FKS1 (second series), hits give low values 0.995 | locus YLR342W, strain FKS1, hits give low values 1.02 | locus YLR357W, strain rsc2, hits give low values 0.949 | locus YLR370C, strain arc18, hits give low values 1.01 | locus YLR371W, strain rom2, hits give low values 0.959 | locus YLR384C, strain iki3, hits give low values 1 | locus YLR418C, strain cdc73, hits give low values 1.01 | locus YML016C, strain PPZ1, hits give low values 0.986 | locus YML032C, strain rad52, hits give low values 0.97 | locus YML120C, strain ndi1, hits give low values 1 | locus YML124C, strain tub3, hits give low values 0.986 | locus YMR058W, strain fet3, hits give low values 0.973 | locus YMR078C, strain ctf18, hits give low values 0.964 | locus YMR125W, strain sto1, hits give low values 0.975 | locus YMR129W, hits give low values 0.985 | locus YMR205C, strain PFK2, hits give low values 1 | locus YMR223W, strain ubp8, hits give low values 1 | locus YMR231W, strain pep5, hits give low values 0.999 | locus YMR263W, strain SAP30, hits give low values 0.99 | locus YMR307W, strain GAS1, hits give low values 0.942 | locus YNL067W, strain RPL9B, hits give low values 0.992 | locus YNL071W, strain lat1, hits give low values 1 | locus YNL128W, strain TEP1, hits give low values 0.97 | locus YNL153C, strain GIM3, hits give low values 0.995 | locus YNL175C, strain NOP13, hits give low values 0.988 | locus YNL183C, strain NPR1, hits give low values 0.925 | locus YNL197C, strain WHI3, hits give low values 0.95 | locus YNL209W, strain ssb2, hits give low values 0.983 | locus YNL224C, strain SQS1, hits give low values 0.996 | locus YNL233W, strain BNI4, hits give low values 1 | locus YNL248C, strain rpa49, hits give low values 0.921 | locus YNL250W, strain rad50, hits give low values 0.961 | locus YNL271C, strain bni1, hits give low values 0.979 | locus YNL298W, strain CLA4, hits give low values 0.972 | locus YNL307C, strain MCK1, hits give low values 0.979 | locus YNL322C, strain KRE1 (second series), hits give low values 1.01 | locus YNL322C, strain KRE1, hits give low values 0.995 | locus YNR049C, strain mso1, hits give low values 0.986 | locus YNR052C, strain pop2, hits give low values 0.974 | locus YOL012C, strain htz1 1.03 | locus YOL147C, strain pex11, hits give low values 0.991 | locus YOR001W, strain rrp6, hits give low values 1.02 | locus YOR061W, strain CKA2, hits give low values 0.962 | locus YOR069W, strain VPS5, hits give low values 0.984 | locus YOR070C, strain gyp1, hits give low values 0.992 | locus YOR080W, strain dia2, hits give low values 1.01 | locus YOR083W, strain WHI5 (second series), hits give low values 0.975 | locus YOR083W, strain WHI5, hits give low values 1.03 | locus YOR106W, strain vam3, hits give low values 1.02 | locus YOR136W, strain idh2, hits give low values 0.973 | locus YOR144C, strain elg1, hits give low values 0.984 | locus YOR184W, strain ser1, hits give low values 0.965 | locus YOR231W, strain MKK1, hits give low values 0.981 | locus YOR265W, strain rbl2, hits give low values 1 | locus YOR270C, strain vph1, hits give low values 0.968 | locus YOR290C, strain snf2, hits give low values 0.982 | locus YOR316C, strain cot1, hits give low values 0.948 | locus YPL051W, strain arl3, hits give low values 1.02 | locus YPL055C, strain LGE1, hits give low values 0.988 | locus YPL078C, strain atp4, hits give low values 1.01 | locus YPL106C, strain sse1, hits give low values 0.984 | locus YPL240C, strain hsp82, hits give low values 1 | locus YPL241C, strain CIN2, hits give low values 0.999 | locus YPL256C, strain CLN2, hits give low values 0.965 | locus YPR119W, strain clb2, hits give low values 0.977 | locus YPR141C, strain kar3, hits give low values 0.956 | locus YPR163C, strain tif3, hits give low values 0.975 | locus YPR167C, strain met16, hits give low values 0.985 | strain wtn01, hits give low values 0.996
